According to the OligoGym collection:

Target: FXN
Assay: pooled miR-30 sensor sort-seq; sequence = guide strand
Details: shRNA
Also: reference of the scale not given here.

Sequence	sensor-assay potency score (higher = more potent)
AAAGGAGACATCATAGTCCTCA	0.0111
TGCTTGTTGATCACATAGGTTC	-0.833
TTTCATAGGTGGTCTCATCTAG	-0.00192
TGTTGATCACATAGGTTCCTAG	-0.584
TTGTTGATCACATAGGTTCCTA	0.0276
TCTGCTAGTCTTTCATAGGTGG	0.437
TTTTTGACATTCCAAATCTGGT	-1.15
TTTGACATTCCAAATCTGGTTG	-0.256
ATAACGCTTAGGTCCACTGGAT	-1.03
TTTTGACATTCCAAATCTGGTT	-0.929
TTGGTTTTTAAGGCTTTAGTGA	-0.944
TTTAGTGAGCTCTGCGGCCAGC	-1.33
TAGTCTTTCATAGGTGGTCTCA	-0.873
TCTGCTAAAGAGTCCAGCGTTT	-0.618
ATTCATCAAATAGACACTCTGC	0.393
